# About 8,800 targets were measured; listed, in parts, are those with a hit and a random draw of the rest. About 0.5% of all pairs of compound and target were hits. Values without a mark were called inactive.
# How the values were obtained:
# Experiment in all cases: log2 fold change, soluble protein after heating vs DMSO (PISA); higher = thermal stabilisation; K562 lysate, 10 uM; active = over 0.2 and 3.5 SD of the protein, either way, in both replicates (recomputed)
# [1] = compound: NCC(=O)Nc1ccc(-n2nc(C(F)(F)F)cc2-c2ccc3c(ccc4ccccc43)c2)cc1
# Outline: (§1)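 The values are log-two fold changes in thermal stability compared with solvent controls and come from duplicates. They were obtained by TMTpro 16plex LC-MS/MS, with channel sums equalised, on the supernatant after 21,000xg for 90 min. That supernatant came from crude K562 extract at 1 mg/mL protein treated with 10 μM compound for 30 min, heated for 3 min across 48°C-58°C, pooled and brought to 0.5% NP-40 at 4°C.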
# [2] = compound: O=C1NC(=O)C(c2cnc3ccccn23)=C1c1cn2c3c(cc(F)cc13)CN(C(=O)N1CCCCC1)CC2
# Outline: as §1
# entospletinib = compound: c1cn2cc(-c3ccc4cn[nH]c4c3)nc(Nc3ccc(N4CCOCC4)cc3)c2n1 [entospletinib]
# Outline: as §1
# vorinostat = compound: O=C(CCCCCCC(=O)Nc1ccccc1)NO [vorinostat]
# Outline: as §1
# silmitasertib = compound: O=C(O)c1ccc2c(c1)nc(Nc1cccc(Cl)c1)c1ccncc12 [silmitasertib]
# Outline: as §1
# Sequence of UniProt P55210 (P55210 whole entry, looked up): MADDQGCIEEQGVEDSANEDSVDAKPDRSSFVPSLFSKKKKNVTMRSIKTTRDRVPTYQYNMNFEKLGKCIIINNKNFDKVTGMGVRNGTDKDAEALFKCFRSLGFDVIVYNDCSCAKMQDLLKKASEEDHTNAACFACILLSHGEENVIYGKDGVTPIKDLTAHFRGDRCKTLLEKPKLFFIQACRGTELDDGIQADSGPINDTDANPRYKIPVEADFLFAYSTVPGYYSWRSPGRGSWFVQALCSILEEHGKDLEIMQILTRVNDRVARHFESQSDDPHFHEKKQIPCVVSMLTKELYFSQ
# Sequence of UniProt P13994 (P13994 whole entry, looked up): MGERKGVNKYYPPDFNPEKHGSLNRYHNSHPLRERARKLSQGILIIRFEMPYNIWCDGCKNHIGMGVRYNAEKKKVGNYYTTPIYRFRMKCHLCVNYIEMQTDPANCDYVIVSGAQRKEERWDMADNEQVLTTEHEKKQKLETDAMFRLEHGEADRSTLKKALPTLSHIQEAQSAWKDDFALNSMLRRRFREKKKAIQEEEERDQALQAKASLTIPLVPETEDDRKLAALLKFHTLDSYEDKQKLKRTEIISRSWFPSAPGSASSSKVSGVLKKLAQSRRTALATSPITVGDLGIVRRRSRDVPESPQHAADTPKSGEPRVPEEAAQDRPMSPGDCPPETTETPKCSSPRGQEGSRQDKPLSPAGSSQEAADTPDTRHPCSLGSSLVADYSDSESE
# Sequence of UniProt Q12983 (Q12983 whole entry, looked up): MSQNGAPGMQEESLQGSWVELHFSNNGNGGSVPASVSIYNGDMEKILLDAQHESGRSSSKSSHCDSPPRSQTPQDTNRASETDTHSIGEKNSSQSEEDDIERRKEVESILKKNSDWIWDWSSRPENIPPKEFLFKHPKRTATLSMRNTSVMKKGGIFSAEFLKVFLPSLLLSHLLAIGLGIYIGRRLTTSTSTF
# Sequence of UniProt P55211 (P55211 whole entry, looked up): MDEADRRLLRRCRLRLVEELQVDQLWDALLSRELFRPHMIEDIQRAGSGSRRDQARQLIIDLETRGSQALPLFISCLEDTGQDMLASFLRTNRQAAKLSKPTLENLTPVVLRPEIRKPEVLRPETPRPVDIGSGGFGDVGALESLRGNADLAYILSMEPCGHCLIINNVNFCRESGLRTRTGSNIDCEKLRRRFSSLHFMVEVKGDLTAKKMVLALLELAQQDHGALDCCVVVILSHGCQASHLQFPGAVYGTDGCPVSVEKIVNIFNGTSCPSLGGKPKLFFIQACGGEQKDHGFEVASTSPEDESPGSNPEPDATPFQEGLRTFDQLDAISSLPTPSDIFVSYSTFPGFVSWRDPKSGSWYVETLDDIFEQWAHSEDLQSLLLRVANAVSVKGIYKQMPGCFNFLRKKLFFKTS
# Sequence of UniProt Q9C0D2 (Q9C0D2 whole entry, looked up): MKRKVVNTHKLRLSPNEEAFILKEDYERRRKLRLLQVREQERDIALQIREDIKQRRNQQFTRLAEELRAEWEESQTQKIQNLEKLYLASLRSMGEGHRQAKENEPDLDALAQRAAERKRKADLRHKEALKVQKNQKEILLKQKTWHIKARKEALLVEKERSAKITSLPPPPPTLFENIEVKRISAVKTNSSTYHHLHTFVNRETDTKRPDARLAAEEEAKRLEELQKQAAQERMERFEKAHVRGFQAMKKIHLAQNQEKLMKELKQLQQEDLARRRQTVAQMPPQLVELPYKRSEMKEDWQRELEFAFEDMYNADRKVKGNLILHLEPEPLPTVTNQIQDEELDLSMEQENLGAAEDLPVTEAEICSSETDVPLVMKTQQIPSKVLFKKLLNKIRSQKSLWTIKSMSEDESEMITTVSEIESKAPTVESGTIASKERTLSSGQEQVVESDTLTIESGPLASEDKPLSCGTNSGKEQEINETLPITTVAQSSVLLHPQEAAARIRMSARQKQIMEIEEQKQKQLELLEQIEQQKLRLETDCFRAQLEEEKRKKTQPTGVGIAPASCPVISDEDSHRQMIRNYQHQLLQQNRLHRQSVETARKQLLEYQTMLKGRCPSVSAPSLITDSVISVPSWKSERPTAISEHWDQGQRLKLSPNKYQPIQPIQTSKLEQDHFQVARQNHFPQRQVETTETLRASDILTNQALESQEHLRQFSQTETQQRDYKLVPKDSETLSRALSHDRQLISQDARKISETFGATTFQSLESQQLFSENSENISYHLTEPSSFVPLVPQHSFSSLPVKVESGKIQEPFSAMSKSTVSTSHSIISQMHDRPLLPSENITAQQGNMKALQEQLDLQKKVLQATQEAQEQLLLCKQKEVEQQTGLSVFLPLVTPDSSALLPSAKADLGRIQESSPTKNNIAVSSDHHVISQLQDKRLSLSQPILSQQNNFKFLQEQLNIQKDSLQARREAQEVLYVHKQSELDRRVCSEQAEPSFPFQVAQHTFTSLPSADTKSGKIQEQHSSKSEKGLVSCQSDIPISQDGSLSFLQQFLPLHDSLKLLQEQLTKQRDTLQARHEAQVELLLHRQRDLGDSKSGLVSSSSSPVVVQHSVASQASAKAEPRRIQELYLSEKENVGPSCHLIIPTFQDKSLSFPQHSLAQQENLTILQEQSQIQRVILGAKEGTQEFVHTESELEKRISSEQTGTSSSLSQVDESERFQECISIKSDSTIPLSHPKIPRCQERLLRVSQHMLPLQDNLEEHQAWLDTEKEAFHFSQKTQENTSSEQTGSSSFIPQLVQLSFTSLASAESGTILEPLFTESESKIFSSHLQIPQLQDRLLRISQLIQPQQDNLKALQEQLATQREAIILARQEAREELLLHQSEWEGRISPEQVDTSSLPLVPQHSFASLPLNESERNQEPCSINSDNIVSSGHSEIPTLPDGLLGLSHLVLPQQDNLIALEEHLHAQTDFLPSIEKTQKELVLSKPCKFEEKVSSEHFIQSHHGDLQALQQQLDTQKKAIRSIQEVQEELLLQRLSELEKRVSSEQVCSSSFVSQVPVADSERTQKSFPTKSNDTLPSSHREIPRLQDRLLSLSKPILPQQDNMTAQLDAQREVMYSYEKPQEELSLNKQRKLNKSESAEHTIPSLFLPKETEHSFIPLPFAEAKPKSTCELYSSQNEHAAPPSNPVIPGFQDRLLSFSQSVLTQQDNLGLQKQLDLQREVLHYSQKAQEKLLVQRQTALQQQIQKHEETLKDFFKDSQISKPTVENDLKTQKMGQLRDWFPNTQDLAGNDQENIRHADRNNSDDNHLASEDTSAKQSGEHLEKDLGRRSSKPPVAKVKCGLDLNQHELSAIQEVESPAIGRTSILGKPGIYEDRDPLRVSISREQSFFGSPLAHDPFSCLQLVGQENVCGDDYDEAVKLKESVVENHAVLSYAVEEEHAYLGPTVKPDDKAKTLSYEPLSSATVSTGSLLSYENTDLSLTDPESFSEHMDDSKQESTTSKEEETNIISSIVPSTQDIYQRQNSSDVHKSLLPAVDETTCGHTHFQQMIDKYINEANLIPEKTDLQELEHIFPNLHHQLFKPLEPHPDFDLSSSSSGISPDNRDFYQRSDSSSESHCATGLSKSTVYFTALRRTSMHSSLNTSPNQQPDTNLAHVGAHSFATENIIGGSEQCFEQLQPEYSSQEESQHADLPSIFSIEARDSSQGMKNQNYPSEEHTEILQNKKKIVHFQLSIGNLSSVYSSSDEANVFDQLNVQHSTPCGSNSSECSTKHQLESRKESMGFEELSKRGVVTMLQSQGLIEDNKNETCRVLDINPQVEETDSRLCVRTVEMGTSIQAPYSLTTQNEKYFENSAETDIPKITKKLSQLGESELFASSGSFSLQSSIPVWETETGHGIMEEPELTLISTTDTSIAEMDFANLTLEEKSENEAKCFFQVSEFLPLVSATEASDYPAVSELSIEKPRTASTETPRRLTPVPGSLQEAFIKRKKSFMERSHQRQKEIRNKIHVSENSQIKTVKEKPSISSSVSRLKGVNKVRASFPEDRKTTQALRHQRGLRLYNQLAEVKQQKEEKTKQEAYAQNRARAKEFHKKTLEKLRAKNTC
# Sequence of UniProt Q7Z7K6 (Q7Z7K6 whole entry, looked up): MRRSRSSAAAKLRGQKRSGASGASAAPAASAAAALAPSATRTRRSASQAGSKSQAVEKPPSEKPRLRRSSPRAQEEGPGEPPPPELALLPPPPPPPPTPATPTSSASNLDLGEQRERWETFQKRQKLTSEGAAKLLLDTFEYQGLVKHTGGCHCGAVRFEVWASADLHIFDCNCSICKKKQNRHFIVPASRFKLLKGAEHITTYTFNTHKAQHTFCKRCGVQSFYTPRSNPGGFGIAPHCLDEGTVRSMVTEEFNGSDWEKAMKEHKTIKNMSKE
# Sequence of UniProt Q8IYX8 (Q8IYX8 whole entry, looked up): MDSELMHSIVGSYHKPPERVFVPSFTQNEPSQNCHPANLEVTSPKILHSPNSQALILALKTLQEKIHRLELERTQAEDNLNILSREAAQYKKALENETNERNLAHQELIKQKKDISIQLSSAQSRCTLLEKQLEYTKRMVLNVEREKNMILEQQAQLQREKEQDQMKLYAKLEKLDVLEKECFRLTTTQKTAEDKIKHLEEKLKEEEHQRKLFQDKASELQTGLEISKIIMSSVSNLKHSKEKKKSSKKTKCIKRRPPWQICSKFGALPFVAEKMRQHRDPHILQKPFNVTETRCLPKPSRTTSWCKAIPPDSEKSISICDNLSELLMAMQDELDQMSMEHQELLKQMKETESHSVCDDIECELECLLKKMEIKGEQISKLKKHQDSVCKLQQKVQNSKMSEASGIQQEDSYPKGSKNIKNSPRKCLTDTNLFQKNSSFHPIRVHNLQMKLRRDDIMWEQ
# Sequence of UniProt P30281 (P30281 whole entry, looked up): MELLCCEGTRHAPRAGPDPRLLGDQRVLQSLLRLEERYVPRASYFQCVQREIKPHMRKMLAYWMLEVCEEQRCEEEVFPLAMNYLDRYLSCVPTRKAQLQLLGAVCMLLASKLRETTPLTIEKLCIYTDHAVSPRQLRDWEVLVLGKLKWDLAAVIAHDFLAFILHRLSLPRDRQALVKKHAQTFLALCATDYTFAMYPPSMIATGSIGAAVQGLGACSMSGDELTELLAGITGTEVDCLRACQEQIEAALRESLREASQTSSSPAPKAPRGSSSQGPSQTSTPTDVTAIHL
# Sequence of UniProt Q9BUK0 (Q9BUK0 whole entry, looked up): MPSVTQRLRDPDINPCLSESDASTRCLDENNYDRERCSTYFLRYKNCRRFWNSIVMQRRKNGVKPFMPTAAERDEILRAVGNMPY
Target,log2 fold change [1],log2 fold change [2],log2 fold change (entospletinib),log2 fold change (vorinostat),log2 fold change (silmitasertib)
CDKL5 (UniProt O76039),0.037,0.011,0.017,,
CCND3 (UniProt P30281),,0.086,0.062,-0.051,0.017
B3GALT6 (UniProt Q96L58),,0.071,,0.218,-0.029
"BRAF, A0A2R8Y8E0",0.017,,-0.082,,
CEP128 (UniProt Q6ZU80),0.017,,-0.081,,
BNIP3 (UniProt Q12983),,-0.048,-0.031,0.066,-0.08
C3AR1 (UniProt Q16581),,-0.013,,,
CCDC130 (UniProt P13994),,-0.306,-0.076,-0.003,0.173
BPHL (UniProt Q86WA6),-0.093,-0.006,0.028,0.143,0.049
CEP295 isoform 3 (UniProt Q9C0D2),,-0.076,0.087,-0.004,0.076
BCKDK (UniProt O14874),-0.01,-0.271 (active),-0.053,0.025,0.052
BUD13 (UniProt Q9BRD0),,0.036,-0.046,0.136,0.054
C9orf72 (UniProt Q96LT7),,-0.015,-0.129,0.919 (active),-0.045
C6orf120 (UniProt Q7Z4R8),,,,0.273,-0.075
C18orf25 isoform 2 (UniProt Q96B23),-0.014,,0.038,-0.034,-0.067
ATPSCKMT (UniProt Q6P4H8),,0,0.105,,
CASP7 isoform 3 (UniProt P55210),,0.01,0.063,-0.254,0.113

Target,log2 fold change [1],log2 fold change [2],log2 fold change (entospletinib),log2 fold change (vorinostat),log2 fold change (silmitasertib)
CACUL1 (UniProt Q86Y37),0.176,-0.081,-0.056,-0.543 (active),0.024
CHCHD7 isoform 4 (UniProt Q9BUK0),-0.031,-0.066,0.008,,
BTRC (UniProt Q9Y297),0.03,,-0.004,-0.342 (active),0.035
CAD (UniProt H7BZB3),0.113,,-0.008,-0.54,-0.006
ATE1 (UniProt O95260),,0.028,,,
CCPG1 isoform 5 (UniProt Q9ULG6),-0.022,-0.025,0,0.043,-0.012
BICRA (UniProt Q9NZM4),,-0.076,,0.11,-0.203
CEP57L1 (UniProt Q8IYX8),,-0.044,-0.029,-0.23,0.133
CENPV (UniProt Q7Z7K6),0.396,0.039,0.084,,
CDCA8 (UniProt Q53HL2),0.066,,0.112,0.13,-0.093
CDK11A (UniProt Q9UQ88),,-0.012,,-0.329,0.049
"CHD4, A0A2R8Y521",,,-0.313,,
CDAN1 (UniProt H3BPZ6),,0.006,,,
CASP9 (UniProt P55211),0.011,0.019,-0.002,-0.342 (active),-0.004
CDK1 (UniProt P06493),0.029,-0.055,0.006,-0.049,
C15orf39 (UniProt Q6ZRI6),,-0.025,-0.147,-0.513 (active),0.008

# Source: the supplement of paper PMC10849652
